Test results from PubChem BioAssay (Tox21).
Where “and” joins values, the source holds several entries; their conditions need not be identical. Identical values can stand only once. A number with no mark means an inactive call. Results filed as inconclusive are left out. Where a call stands in place of a potency, no number is given. Calls of active or inactive are those of the source. Unless noted, the call rests on the fitted dose curve; in most records, active means well fitted curve in the direction sought with a large enough effect in the repeat runs; inconclusive means weak or mixed curves; inactive means no such curve, though single readings can be large; an effect the other way counts as inactive or inconclusive.

Legend:
[1] = qHTS assay to identify small molecule antagonists of the sonic hedgehog signaling (Shh) pathway (AID 1259369; calls by dose curve; further: nearly all actives have a fitted effect of over 45% in size; further: potency means the concentration at half of the fitted maximal effect)
Outline: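 NIH/3T3-derived 3T3Gli1-Luc cells with stably integrated Gli1-Luc reporter were preincubated 4hr at 37 C, then given compounds in DMSO plus Shh conditioned medium and incubated 24hr. Firefly luciferase luminescence read after 30min reagent at room temperature.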

[2] = biological target: Estrogen receptor beta (Homo sapiens) (UniProt Q92731); experiment: qHTS assay to identify small molecule antagonists of the estrogen receptor beta (ER-beta) signaling pathway (AID 1259378; active means well fitted inhibition curve with a large enough effect in the signal ratio in the repeat runs, not every such curve was filed as active; the % refers to the signal ratio)
Estrogen receptor beta (Homo sapiens), sequence (Q92731 whole entry, looked up): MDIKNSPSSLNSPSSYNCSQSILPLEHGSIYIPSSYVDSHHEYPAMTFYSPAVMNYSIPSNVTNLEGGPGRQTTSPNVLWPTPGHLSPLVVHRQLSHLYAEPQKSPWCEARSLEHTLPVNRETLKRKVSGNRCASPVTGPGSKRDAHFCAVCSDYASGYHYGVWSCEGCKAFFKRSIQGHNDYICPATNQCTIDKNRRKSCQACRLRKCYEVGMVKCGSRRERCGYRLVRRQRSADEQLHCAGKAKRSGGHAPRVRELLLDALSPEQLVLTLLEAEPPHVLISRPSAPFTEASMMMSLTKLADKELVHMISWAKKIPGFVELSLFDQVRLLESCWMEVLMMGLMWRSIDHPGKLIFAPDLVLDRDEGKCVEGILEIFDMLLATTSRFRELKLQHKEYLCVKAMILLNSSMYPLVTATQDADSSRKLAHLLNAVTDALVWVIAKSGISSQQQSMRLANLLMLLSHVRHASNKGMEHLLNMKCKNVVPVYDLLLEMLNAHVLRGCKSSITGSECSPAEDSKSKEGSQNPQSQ
Outline: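 Antagonist mode: compounds added to beta-lactamase reporter HEK293T ER-beta-UAS cells stimulated with E2 (1nM final), 16 hr at 37C. LiveBLAzer B/G FRET substrate, 2 hours room temperature, fluorescence read-out.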

[3] = qHTS assay to identify small molecule agonists of the androgen receptor (AR) signaling pathway in the presence of an antagonist - cell viability counter screen (AID 1259379); further: nearly all actives have a fitted effect of over 25% in size; further: potency means the concentration at half of the fitted maximal effect; on activity change, negative = cytotoxicity: series mostly up to about 92 µM
Outline: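 MDA-kb2 human breast carcinoma cells (stable MMTV-luciferase, AR/GR responsive) were seeded 3,000 cells/well, pre-incubated 5 hr at 37C without CO2, then given 3.0uM nilutamide and compounds at 15 concentrations for 16 hr. Viability was read by CellTiter-Fluor fluorescence.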

[4] = qHTS assay to identify small molecule agonists of the estrogen receptor beta (ER-beta) signaling pathway - cell viability counter screen (AID 1259380); further: nearly all actives have a fitted effect of over 30% in size; further: potency means the concentration at half of the fitted maximal effect
Outline: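 ER-beta-UAS-bla HEK293T cells in medium with 2% charcoal-stripped FBS were preincubated 6 hr at 37C, dosed with compound in DMSO for 16 hr, then after the bla read, CellTiter-Glo was added for 30 min at room temperature; luminescence recorded.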

[5] = qHTS assay to identify small molecule antagonists of the estrogen receptor beta (ER-beta) signaling pathway - cell viability counter screen (AID 1259382); further: nearly all actives have a fitted effect of over 55% in size; further: potency means the concentration at half of the fitted maximal effect;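 on activity change, negative = cytotoxicity: HEK293T cells carrying ER-beta-UAS-bla reporter stimulated with estradiol; series mostly up to about 92 µM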
Outline: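 ER-beta-UAS-bla HEK293T cells (2,000/well, 2% charcoal-stripped FBS) were pre-incubated 6 hr at 37C, then given compound plus 1nM final 17-beta-estradiol for 16 hr. Viability was read in the same wells by CellTiter-Glo luminescence after 30 min at room temperature.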

[6] = biological target: Estrogen receptor (Homo sapiens) (UniProt P03372); experiment: qHTS assay to identify small molecule agonists of the estrogen receptor alpha (ER-alpha) signaling pathway in the presence of an antagonist (AID 1259383; calls by dose curve; further: top concentration of the series differs between compounds; nearly all actives have a fitted effect of over 15% in size)
Estrogen receptor (Homo sapiens), sequence (P03372 whole entry, looked up): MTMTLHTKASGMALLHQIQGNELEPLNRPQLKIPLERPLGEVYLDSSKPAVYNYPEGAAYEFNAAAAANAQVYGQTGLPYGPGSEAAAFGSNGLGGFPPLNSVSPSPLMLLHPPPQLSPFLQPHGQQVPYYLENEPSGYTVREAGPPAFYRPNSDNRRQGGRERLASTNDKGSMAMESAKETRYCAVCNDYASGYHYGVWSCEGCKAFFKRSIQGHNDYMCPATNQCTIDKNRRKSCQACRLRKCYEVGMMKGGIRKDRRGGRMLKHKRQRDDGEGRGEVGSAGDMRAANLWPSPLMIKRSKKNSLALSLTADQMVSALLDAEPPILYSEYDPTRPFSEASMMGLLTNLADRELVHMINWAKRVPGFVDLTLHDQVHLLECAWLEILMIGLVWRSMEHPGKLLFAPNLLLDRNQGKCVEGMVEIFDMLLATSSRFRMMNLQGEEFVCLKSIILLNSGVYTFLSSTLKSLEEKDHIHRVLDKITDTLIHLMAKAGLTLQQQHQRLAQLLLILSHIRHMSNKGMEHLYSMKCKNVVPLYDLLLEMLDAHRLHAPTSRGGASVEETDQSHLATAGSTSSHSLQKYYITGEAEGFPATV
Outline: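 VM7Luc4E2 cells (endogenous full-length ER-alpha, 4×ERE-luciferase) were precultured 5 days in phenol red-free medium with 10% charcoal-stripped FBS, given 10.0nM ICI-182,780 (final), then treated with compounds at 15 concentrations for 22hr at 37C; luminescence read with ONE-Glo.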

[7] = qHTS assay to identify small molecule agonists or antagonists of the thyroid stimulating hormone receptor (TSHR) signaling pathway - wild type cell line counter screen (AID 1259384; calls by dose curve)
Outline: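 Counter screen in untransfected Hek293: compounds (15-point titration, triplicate) plus phosphodiesterase inhibitor Ro20-1724 added after 18 h plating; 30 min RT. Intracellular cAMP via competitive d2/cryptate immunoassay, 1 h incubation.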

[8] = biological target: Estrogen receptor beta (Homo sapiens) (UniProt Q92731); experiment: qHTS assay to identify small molecule agonists of the estrogen receptor beta (ER-beta) signaling pathway (AID 1259377; active means well fitted activation curve with a large enough effect in the signal ratio in the repeat runs, not every such curve was filed as active; the % refers to the signal ratio)
Outline: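 Ratiometric beta-lactamase FRET read-out came after 2 h substrate loading at room temperature. It followed 16 h compound treatment at 37C of GripTite HEK293T cells carrying a UAS-bla reporter, plated in 2% charcoal-stripped FBS medium.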

[9] = biological target: Androgen receptor (Homo sapiens) (UniProt P10275); experiment: qHTS assay to identify small molecule agonists of the androgen receptor (AR) signaling pathway in the presence of an antagonist (AID 1259381; calls by dose curve; further: nearly all actives have a fitted effect of over 15% in size)
Androgen receptor (Homo sapiens), sequence (P10275 whole entry, looked up): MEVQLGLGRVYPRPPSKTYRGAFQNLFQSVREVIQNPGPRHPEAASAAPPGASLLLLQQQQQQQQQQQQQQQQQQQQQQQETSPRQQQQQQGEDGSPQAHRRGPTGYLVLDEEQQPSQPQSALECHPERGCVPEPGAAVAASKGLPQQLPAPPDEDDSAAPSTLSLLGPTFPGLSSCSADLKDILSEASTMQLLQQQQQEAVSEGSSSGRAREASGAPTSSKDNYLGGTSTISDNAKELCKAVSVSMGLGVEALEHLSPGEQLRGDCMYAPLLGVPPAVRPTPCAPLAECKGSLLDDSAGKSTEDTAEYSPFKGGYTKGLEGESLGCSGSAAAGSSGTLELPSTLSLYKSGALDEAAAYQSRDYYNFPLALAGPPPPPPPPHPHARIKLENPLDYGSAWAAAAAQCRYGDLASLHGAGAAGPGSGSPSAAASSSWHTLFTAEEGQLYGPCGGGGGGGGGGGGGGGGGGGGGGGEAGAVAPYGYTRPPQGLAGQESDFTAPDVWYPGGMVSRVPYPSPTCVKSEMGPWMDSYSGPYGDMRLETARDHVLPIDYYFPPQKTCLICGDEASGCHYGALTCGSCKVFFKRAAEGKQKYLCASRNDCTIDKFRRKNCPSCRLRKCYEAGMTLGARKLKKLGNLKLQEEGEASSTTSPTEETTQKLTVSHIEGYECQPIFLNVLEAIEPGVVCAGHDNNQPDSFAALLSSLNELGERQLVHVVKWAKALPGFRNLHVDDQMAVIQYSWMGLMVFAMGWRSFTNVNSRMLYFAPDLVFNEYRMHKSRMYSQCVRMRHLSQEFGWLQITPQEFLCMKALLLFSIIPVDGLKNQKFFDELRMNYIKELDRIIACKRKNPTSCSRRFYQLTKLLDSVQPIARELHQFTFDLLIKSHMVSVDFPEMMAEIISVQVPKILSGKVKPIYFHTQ
Outline: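 MDA-kb2 human breast carcinoma cells carrying an MMTV-luciferase reporter (AR- and GR-responsive) were treated with compounds at 15 concentrations plus 3.0uM final nilutamide for 16hr at 37C without CO2; luminescence was read after ONE-Glo addition.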

Nc1ccc(S(=O)(=O)Nc2ccnn2-c2ccccc2)cc1
Potency [1]: inactive | activity, negative = inhibition [2]: 0.746% [at 19 µM] | activity change, negative = cytotoxicity [3]: -0.249% [at 19 µM] | activity change, negative = cytotoxicity [4]: 9.8% [at 19 µM] | activity change, negative = cytotoxicity [5]: 5.67% [at 19 µM] | activation [6]: -0.0289% [at 19 µM] | cAMP activity change [7]: 3.46% [at 18.9 µM]

CCOC(=O)Nc1ccc(NCc2ccc(F)cc2)nc1N
Potency [1]: inactive | outcome [2]: inactive | Potency [3]: inactive | Potency [4]: inactive | Potency [5]: inactive | Potency [6]: inactive | outcome [7]: inactive

Nc1c2c(nc3ccccc13)CCCC2O (stereo unspecified)
outcome [8]: inactive | outcome [2]: inactive | Potency [3]: inactive | Potency [4]: inactive | Potency [5]: inactive | Potency [6]: inactive | outcome [7]: inactive

CC[N+](C)(C)c1cccc(O)c1
outcome [8]: inactive | outcome [2]: inactive | Potency [5]: inactive | outcome [7]: inactive

CC(=O)Nc1c(I)cc(I)c(C(=O)O)c1I
Potency [1]: inactive | Potency [4]: inactive | Potency [5]: inactive | Potency [6]: inactive

CO/N=C(/C(=O)N[C@@H]1C(=O)N2C(C(=O)OCOC(=O)C(C)(C)C)=C(C)CS[C@H]12)c1csc(N)n1
Potency [1]: inactive | outcome [8]: inactive | outcome [2]: inactive | Potency [4]: inactive | Potency [5]: inactive | outcome [7]: inactive

COCCCOCCCOC
Potency [1]: inactive | outcome [8]: inactive | outcome [2]: inactive | Potency [4]: inactive | Potency [5]: inactive | Potency [6]: inactive | outcome [7]: inactive

CCOC(=O)c1ccc(C)cc1
outcome [8]: inactive | outcome [2]: inactive | Potency [4]: inactive | Potency [5]: inactive | Potency [6]: inactive

CC(=O)N(CC(O)CO)c1c(I)c(C(=O)NCCO)c(I)c(C(=O)NCC(O)CO)c1I (stereo unspecified)
Potency [3]: inactive | Potency [4]: inactive | Potency [5]: inactive | outcome [7]: inactive

CCN1CCC[C@H]1CNC(=O)c1cc(S(N)(=O)=O)ccc1OC
Potency [1]: inactive | outcome [8]: inactive | outcome [2]: inactive | Potency [3]: inactive | Potency [4]: inactive | Potency [5]: inactive | outcome [7]: inactive

C[C@H]1C[C@@H](O)CC(C)(C)C1
Potency [1]: inactive | outcome [2]: inactive | Potency [3]: inactive | Potency [5]: inactive | outcome [7]: inactive

COCCc1ccc(OCC(O)CNC(C)C)cc1 (stereo unspecified)
outcome [8]: inactive | outcome [2]: inactive | Potency [3]: inactive | Potency [5]: inactive | outcome [7]: inactive

NS(=O)(=O)c1cc2c(cc1Cl)NC(C1CC3C=CC1C3)NS2(=O)=O (stereo unspecified)
outcome [8]: inactive | outcome [2]: inactive | Potency [3]: inactive | Potency [4]: inactive | Potency [9]: inactive | Potency [5]: inactive | Potency [6]: inactive

OC(CCN1CCCCC1)(c1ccccc1)C1CC2C=CC1C2 (stereo unspecified)
Potency [1]: 16.8 µM (active) | Potency [5]: inactive | Potency [6]: inactive

O=Cc1cccc([N+](=O)[O-])c1
Potency [1]: inactive | Potency [3]: inactive | Potency [4]: inactive | Potency [5]: inactive | Potency [6]: inactive | outcome [7]: inactive

N#Cc1ccc(C2CCCc3cncn32)cc1 (stereo unspecified)
Potency [1]: inactive | Potency [3]: inactive | Potency [5]: inactive | Potency [6]: inactive | outcome [7]: inactive

CCCCCCCCCCCCN(CCCCCCCCCCCC)CCCCCCCCCCCC
Potency [1]: inactive | Potency [3]: inactive | Potency [4]: inactive | Potency [5]: inactive | outcome [7]: inactive

CCCCNC(=O)NCCCC
Potency [3]: inactive | Potency [4]: inactive | Potency [9]: inactive | Potency [5]: inactive | Potency [6]: inactive | outcome [7]: inactive

CN(C)CCCN1c2ccccc2CCc2ccc(Cl)cc21
Potency [1]: 15.4 µM (active) and 11.9 µM (active) | Potency [3]: 48.6 µM (active) and 33.5 µM (active) | Potency [4]: 24.3 µM (active) and 21.1 µM (active) | Potency [5]: 24.3 µM (active) and 18.8 µM (active) | outcome [7]: inactive

OCCCC1CCCCC1
Potency [1]: inactive | outcome [8]: inactive | Potency [3]: inactive | Potency [4]: inactive | Potency [5]: inactive | Potency [6]: inactive | outcome [7]: inactive

COC(=O)[C@@H](N)Cc1ccc(O)c(O)c1
outcome [8]: inactive | outcome [2]: inactive | Potency [3]: inactive | Potency [4]: inactive | Potency [9]: inactive | Potency [5]: inactive | outcome [7]: inactive

CN1CC(=O)NC1=N
Potency [1]: inactive | outcome [2]: inactive | Potency [4]: inactive | Potency [9]: inactive | Potency [5]: inactive | outcome [7]: inactive

CCCCCCCCS(=O)(=O)Cl
Potency [1]: inactive | outcome [8]: inactive | Potency [3]: inactive | Potency [4]: inactive | Potency [5]: inactive | outcome [7]: inactive
